# Screening data (PubChem)
# ARNT-TACC3 inh: disruptors of ARNT/TACC3 protein interaction, primary screen, biochemical, AlphaScreen, single concentration | Transforming acidic coiled-coil-containing protein 3 (Homo sapiens), Q9Y6A5 | AlphaScreen His-ARNT PAS-B/GST-TACC3 binding, luminescence; TACC3 fragment carries E629A point mutation | inhibition, % at 9.99 µM | 390,000 tested, 0.66% active;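 active = mean inhibition of replicates at least 50% and at least half of replicates each reaching 50%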;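 also: 0% = complete ARNT plus TACC3 wells and 100% = ARNT alone without TACC3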
# Bfl-1 A1 inh: caspase 3/7 activation in MEF A1-2A-BIM cells, primary screen, A1 inhibitor project, cell-based, luminescence, HTS. Caspase-Glo 3/7 luminescence, 3 h; percent of clofoctol response, vehicle zero. caspase activation, % (concentration not given with the values). 330,000 tested, 0.066% active;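 active = over half of replicate activation scores above 10%, or exactly half above 10 with the replicate mean above 10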
# SUMO Mot1 rescue: yeast Mot1-301 growth rescue at high temperature, primary screen, SUMOylation pathway inhibitor project, S. cerevisiae, ATP luminescence, 38.5C; S. cerevisiae Mot1-301 growth rescue; percent above DMSO median, 100 means doubled; growth rescue, % at 18.8 µM; 320,000 tested, 1% active;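 active = every valid replicate shows activation above 250% relative to neutral control wells; inactive = the rest, any valid replicate at or below 250%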;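 also: OY570 slx delta 5 strain wells were the positive control but not used for scaling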
# aDG glyco act: activators of alpha-DG glycosylation, primary screen, uHTS, Pro5-aDG cells, AlphaScreen; activation, % at 10 µM; 360,000 tested, 0.22% active; alpha-DG glycosylation AlphaScreen (IIH6); 0% Pro5, 100% B10-LARGE cell signal;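 active = activation of at least 8% versus controls, or a plate z-score of at least 8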;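 also: Pro5 are CHO cells carrying HIG-tagged alpha-DG that lacks glycosylation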
# AI-2 QS modul: Vibrio harveyi AI-2 quorum sensing modulators, primary screen, JMH597 strain, luminescence/OD600 ratio; Vibrio harveyi JMH597 AI-2 luminescence/OD600 ratio, 9 h; hits give low values; strain lacks LuxN and CqsS sensors; 0 = neutral-control median; activity change, % at 7.5 µM; 300,000 tested, 0.4% active; in the data active = activity change below about -75%, passing the limit was not always enough;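 also: luminescence divided by OD600 gain over 9 h not by final OD600 alone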
# JMH597 growth: Vibrio harveyi growth inhibition, confirmation, counter-screen for AI-2 quorum sensing project, JMH597 strain, OD600 absorbance | shares compounds with AI-2 QS modul | 9 h; lacks LuxN and CqsS sensors | growth inhibition, % at 7.5 µM | AID 2726, 2010 | 750 tested, 1% active;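 active = every replicate shows growth inhibition above 50%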
# BB721 const-QS lum: luminescence inhibition in constitutive-on V. harveyi, confirmation, counter-screen for LuxS inhibitor project, strain BB721, luminescence readout | shares compounds with AI-2 QS modul | Vibrio harveyi BB721 luminescence, 9 h | inhibition, % at 7.5 µM | 750 tested, 95% active | AID 2727, 2010;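 active = inhibition above about 80% in every replicate, not just on average, limit read from the data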
# BB721 growth: growth inhibition of V. harveyi BB721, confirmation, cytotoxicity control for AI-2 quorum sensing inhibitors, strain BB721, absorbance OD600. shares compounds with AI-2 QS modul. Vibrio harveyi BB721 growth, 9 h. growth inhibition, % at 7.5 µM. 750 tested, 3% active. AID 2728, 2010;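 active = every replicate shows growth inhibition above 50%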
# AI-2 QS JMH597: Vibrio harveyi AI-2 signaling luminescence modulation – JMH597 strain, confirmation. shares compounds with AI-2 QS modul. Vibrio harveyi JMH597 AI-2 quorum sensing luminescence, 9 h; luxN and CqsS knockout, AI-2 only. inhibition, % at 7.5 µM. 750 tested, 97% active;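 active = every replicate shows more than 75% inhibition of signal versus neutral control wells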
# An asterisk follows results filed as active; ? = inconclusive; · = no result shown. Rows were chosen to be rich in hits. Some 1.8% of all compounds tested hit in one or more screens of this group.
SMILES,ARNT-TACC3 inh,Bfl-1 A1 inh,SUMO Mot1 rescue,aDG glyco act,AI-2 QS modul,JMH597 growth,BB721 const-QS lum,BB721 growth,AI-2 QS JMH597
CC1CCc2c(nc3nc[nH]n3c2=O)C1 (stereo unspecified),2,0,-30,0,25,·,·,·,·
O=C(CNCCO)N1N=C(c2cccs2)CC1c1cccs1 (stereo unspecified),0,-1,-31,0,27,·,·,·,·
CC(C)Nc1nc(NC(N)=S)nc(NC(C)(C)C)n1,-5,0,-13,0,33,·,·,·,·
CCOC(=O)c1cccc(NC(=O)Cn2nc(C)n3cccc3c2=O)c1,6,1,-12,0,-97*,22,100*,12,100*
c1ccc2c(c1)oc1c(NCc3ccc4c(c3)OCO4)ncnc12,-7,0,-7,0,-88*,30,93*,9,97*
CC(=O)c1ccc(NC(=O)CCc2ccc(C)o2)cc1,32,0,1,0,-88*,-2,95*,-16,96*
Nc1cccc(C(=O)Nc2cccc3ncccc23)c1,29,2,351,0,?,2,5,17,-3
O=C1CN(C(=O)COC(=O)CCCOc2ccccc2)c2ccccc2N1,4,-2,105,0,-81*,-7,94*,-17,96*
COc1cc(OC)cc(C(=O)OC/C(O)=C(\C#N)c2nc3ccccc3[nH]2)c1,0,-1,-15,0,21,·,·,·,·
COc1ccc(OC)c(C2Nc3c(Cl)ccc(C(=O)O)c3C3C=CCC32)c1 (stereo unspecified),-6,1,-8,0,21,·,·,·,·
Cc1ccc(-c2csc(NC(=O)c3ccc(C)o3)n2)cc1,-2,-1,182,0,0,·,·,·,·
COc1ccc(N2CCN(c3nc(NCCO)nc(N4CCOCC4)n3)CC2)cc1,5,-1,-5,0,19,·,·,·,·
O=[N+]([O-])c1ccccc1CN1CCN(Cc2c[nH]c3ccccc23)CC1,·,0,-2,·,24,·,·,·,·
Cc1ccc(CCC(=O)Nc2ccc(C#N)cc2)o1,13,2,-6,0,-80*,26,90*,23,93*
CCN1CCN(c2ccc(S(=O)(=O)N3CCCCC3)cc2NC(=O)/C=C/c2ccc(OC(F)F)cc2)CC1,·,0,·,1,18,·,·,·,·
CC(C)(C)OC(=O)C(Cc1ccc(OC(C)(C)C)cc1)NC(=O)CNC(=O)CNC(=O)OCc1ccccc1 (stereo unspecified),-4,2,8,0,14,·,·,·,·
Cc1ccc(-c2cc(C(F)(F)F)c(C#N)c(SCC(=O)O)n2)cc1,2,0,-9,-1,14,·,·,·,·
COc1ccc(C(CC(=O)c2ccc(O)cc2)S(=O)(=O)c2ccc(C)cc2)cc1 (stereo unspecified),-2,-5,-12,1,-91*,3,96*,-13,97*
O=C(NCc1cccc2ccccc12)c1cccs1,-12,-2,169,0,·,·,·,·,·
CCC(C(=O)Nc1c(C)cc(C)cc1C)N1CCCCCC1 (stereo unspecified),2,1,-5,0,-85*,-8,2,-1,4
